A selection: hits, their analogues and other compounds. The true share with any hit is near 6.8%.
Spn MK inh = inhibitors of Streptococcus pneumoniae mevalonate kinase | 65,000 tested, 0.48% active | inhibition, % at 10 µM | purified MK, PK/LDH-coupled NADH absorbance 340 nm | AID 555;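 active = ranked among the strongest by inhibition in the single 10 µM screen, a fixed top-ranked set picked for dose follow-up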
DPM-DC inhibit = S. pneumoniae DPM-DC inhibition | 65,000 tested, 0.49% active | purified DPM-DC, PK/LDH coupled NADH fluorescence | calls only at 10 µM | AID 556;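 active = the 320 compounds with the highest percent inhibition in the single-dose primary screen, excluding strongly autofluorescent ones, cut at about 32% in these data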;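 also: kinetic rate of NADH fluorescence loss reporting ADP formed by the decarboxylase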
NADH enzymes = inhibition of NAD/NADH coupling enzymes, library profiling; coupled PK/LDH NADH assays, four targets; IC50, µM (doses to about 10 µM); 65,000 tested, 0.02% active; AID 774;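 active = single-dose screening hits from any of four coupled enzyme assays that gave an IC50 when retested across doses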;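 also: the DPM-DC format reads NADH fluorescence rather than 340 nm absorbance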
Abs 340nm = compounds absorbing at 340 nm | AID 708 | compound absorbance at 340 nm, fold over control | 65,000 tested, under 10 active | fold change at 10 µM;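 active = at 10 µM dose, initial 340 nm absorbance at least 2 fold that of control wells; inactive = change under 2 fold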;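 also: initial absorbance extrapolated from kinetic A340 decline of NADH oxidation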
PMK inhibit = blocks S. pneumoniae phosphomevalonate kinase; purified PMK, PK/LDH-coupled NADH absorbance 340 nm; inhibition, % at 10 µM; 65,000 tested, 0.49% active;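 active = top-ranked compounds by inhibition in the single 10 µM screen, taking a fixed number of the strongest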
Autofluor 339 = intrinsic fluorescence of library compounds, ex339/em460 – biochemical, MLSMR library, data from DPM-DC assay, artefact control, profiling panel; 65,000 tested, 5.5% active; AID 709; compound autofluorescence, ex339/em460 nm, NADH buffer; active compounds read high; 1 = no-compound wells, NADH background; fluorescence fold increase at 10 µM;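 active = at 10 µM, mean starting fluorescence two-fold or more over control wells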;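 also: signal is the first read of a kinetic run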
A number is an active result; - = inactive; . = no result shown.

SMILES	Spn MK inh	DPM-DC inhibit	NADH enzymes	Abs 340nm	PMK inhibit	Autofluor 339
CC(C)Cc1nc(NCCN2CCOCC2)c(C#N)c2c1COC(C)(C)C2	-	-	-	-	-	-
Cc1ccccc1S(=O)(=O)Nc1nc2ccccc2nc1N1CCOCC1	-	-	-	-	-	-
C=CCn1cnc2c(c1=O)c1nc3ccccc3nc1n2-c1ccccc1	-	-	-	-	-	2.4
COc1ccc(OC)c(NC(=O)CN2C(=O)c3ccccc3S2(=O)=O)c1	-	-	-	-	-	-
Nc1ccc2c3c(cccc13)CC2	-	.	-	-	-	2.3
Cc1cc(NC(=O)c2cc(-c3ccccn3)nc3ccccc23)no1	-	-	-	-	-	-
CCn1cc(C(=O)Nc2ccc(NC(=O)c3ccco3)cc2)c(=O)c2ccc(C)nc21	-	-	-	-	-	-
Cc1cccc(-n2c(=O)[nH]c3c(C(N)=O)nc(-c4ccccc4Cl)nc32)c1	-	.	-	-	-	2.1
CCOC(=O)C1=C(C)NC(=O)NC1c1c(O)ccc2ccccc12 (configuration not stated)	-	-	-	-	-	-
COC(=O)c1[nH]c2ccc(C)cc2c1NC(=O)CN1CCCC(C)(C)C1	-	-	-	-	-	-
Cc1ccc(OCCNC(=O)c2ccccc2N)cc1	-	.	-	-	-	2.1
O=c1c2ccccc2c(/C=N/n2cnnc2)c(O)n1-c1ccccc1F	-	-	-	-	-	3
COc1ccccc1-c1ccc(C(=O)O)o1	-	-	-	-	-	3.3
COc1cc(NC(=O)c2ccco2)c(OC)cc1NC(=O)CCC(=O)Nc1cc(C)cc(C)c1	-	-	-	-	-	-
COc1ccc(-c2c(C)oc3c(CN4CCN(C)CC4)c(O)ccc3c2=O)cc1	-	.	-	-	-	2.2
Cc1nc(NCCCn2ccnc2)c2ccccc2n1	-	-	-	-	-	-
CCOC(=O)Cc1c(C)c2c(C)nn(-c3ccccc3)c2oc1=O	-	-	-	-	-	2.3
N#Cc1nc(-c2ccccc2Cl)oc1NCC1CCCO1 (configuration not stated)	-	-	-	-	-	-
N#Cc1nc(-c2ccccc2)oc1N1CCCCC1	-	.	-	-	-	3.7
Cn1cc(C(=O)NCCN2CCN(c3cccc(Cl)c3)CC2)c2c3ccccc3n(C)c2c1=O	-	-	-	-	-	2
COc1ccc2c(c1)c(=O)oc1cc(OCC(=O)N3CCCC(C)C3)ccc12 (configuration not stated)	-	.	-	-	-	3.9
CCCCNc1nc2c(c(=O)n(C)c(=O)n2C)n1CCC	-	-	-	-	26	-
O=C(c1c(Cl)nc2sccn12)N1CCN(c2cccc(Cl)c2)CC1	-	-	-	-	-	-
O=C(c1cc2c(ccc3ccccc32)oc1=O)N1CCN(CCO)CC1	-	.	-	-	-	2.1
COc1ccc(-c2nnc(SCC(=O)NC(C)c3ccccc3)o2)cc1 (configuration not stated)	-	-	-	-	-	-
SMILES	Spn MK inh	DPM-DC inhibit	NADH enzymes	Abs 340nm	PMK inhibit	Autofluor 339
COC(=O)c1c(C)[nH]c(C(=O)C(C)Sc2nnc(-c3cc(OC)c(OC)c(OC)c3)o2)c1C (configuration not stated)	-	-	-	-	-	-
CN1CCN(c2c(F)cc3c(=O)c(C(=O)O)cn4c3c2SCC4)CC1	-	.	-	-	-	3.8
CCCCCC(=O)Nc1ccc2oc(-c3cccnc3)nc2c1	-	.	-	-	-	3.74
Cc1cc(=O)oc2c(N)c(O)ccc12	-	-	-	-	-	-
COc1cccc(-n2c(SCC(=O)N3CCCC3)nc3c([nH]c4ccccc43)c2=O)c1	-	-	-	-	-	-
CCOC(=O)CSc1n[nH]c(-c2cccnc2)n1	-	-	-	-	25	-
Cc1ccc2cccc(S(=O)(=O)Nc3ccc4c(c3)OCO4)c2n1	-	-	-	-	-	-
O=C1c2ccccc2C(O)(Cc2ccccc2)N1c1ccc2c(c1)OCO2 (configuration not stated)	-	-	-	-	-	-
Cc1cc(N2CCC(C)CC2)n2nc(C)c(-c3ccccc3)c2n1	-	-	-	-	-	2.39
CC(=O)c1ccc(N2CCN(C(=O)c3cc4c(=O)n(C)c5ccccc5c4n3C)CC2)cc1	-	-	-	-	-	-
Cc1nc2cc(-c3cccc(F)c3)nn2c(N2CCOCC2)c1C	-	-	-	-	-	-

Screens (PubChem)
